# Measured values: PubChem BioAssay (NCATS)
# Results filed as inconclusive are left out. A call without a number means that no potency is given here. Active and inactive are the calls of the source. Unless noted, calls follow the shape of the dose curve; as a rule, active = well fitted curve in the direction sought with a large enough effect; inconclusive = small, poorly fitted or top-dose-only effect, or another doubt; inactive = no such curve, though single readings can be large; an effect the other way counts as inactive or inconclusive.
# Target: Guanine nucleotide-binding protein G(i) subunit alpha-1 (Homo sapiens) (UniProt P63096)
# Sequence (P63096 whole entry, looked up): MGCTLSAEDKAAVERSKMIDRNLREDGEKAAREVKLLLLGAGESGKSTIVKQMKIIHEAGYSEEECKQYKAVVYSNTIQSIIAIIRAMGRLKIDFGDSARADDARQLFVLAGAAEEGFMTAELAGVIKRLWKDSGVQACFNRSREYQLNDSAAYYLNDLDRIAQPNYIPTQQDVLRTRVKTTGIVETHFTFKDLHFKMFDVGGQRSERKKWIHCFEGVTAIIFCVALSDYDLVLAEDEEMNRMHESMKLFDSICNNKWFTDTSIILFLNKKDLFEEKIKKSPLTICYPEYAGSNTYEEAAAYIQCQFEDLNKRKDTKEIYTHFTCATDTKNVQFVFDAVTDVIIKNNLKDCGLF
# Test: qHTS Assay for Inhibitors of RGS12 GoLoco Motif Activity (Green Fluorophore) (AID 879);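 also: negative values mean loss of peptide binding seen as reduced polarization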
# Conditions: Galphai1/FITC-RGS12 GoLoco peptide, fluorescence polarization; series mostly up to 57.1 µM
# How it was run: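 Fluorescence polarization assay: 50 nM Gαi1 with 10 nM FITC-labeled RGS12 GoLoco peptide in 10 mM Tris pH 7.5, 150 mM NaCl, 0.1 mM GDP, 0.05% NP40, 10 min at room temperature with compound.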
row,Compound,outcome
1,NCCNC(=O)c1ncsc1-c1cccc(F)c1,inactive
2,CN1[C@@H]2CC[C@H]1CC(OC(c1ccccc1)c1ccccc1)C2 (stereo partly drawn),inactive
3,CC(=O)SCC[N+](C)(C)C,inactive
4,COC1=C(OC)C(=O)c2ccccc2C1=O,inactive
5,Cn1c(=O)c2[nH]c(-c3ccccc3)nc2n(C)c1=O,inactive
6,C[N+]1(C)CCC(OC(=O)C(c2ccccc2)c2ccccc2)CC1,inactive
7,N[C@@H](CC(=O)O)C(=O)O,inactive
8,CN(C)C(N)=NCCC[C@H](N)C(=O)O,inactive
9,CCCCCCCC/C=C\CCCCCCCC(=O)NCCO,inactive
10,C[N+](C)(CCCCCC[N+](C)(C)CCCN1C(=O)c2cccc3cccc(c23)C1=O)CCCN1C(=O)c2cccc3cccc(c23)C1=O,inactive
11,O=C(O)c1cc(=O)c2ccccc2[nH]1,inactive
12,CCN1/C(=C/C(C)=O)Sc2ccc(OC)cc21,inactive
13,NO,inactive
14,CC1(C)CCC=[N+]1[O-],inactive
15,CN1CCc2ccccc2Cc2[nH]c3ccccc3c2CC1,inactive
16,Ic1ccc(N2CCN(Cc3c[nH]c4ncccc34)CC2)cc1,inactive

row,Compound,outcome
1,c1ccc(-c2ccccn2)nc1,inactive
2,Clc1ccc(N2CCN(Cc3c[nH]c4ncccc34)CC2)cc1,inactive
3,CN(C)c1nc(N)c(C(=O)N=C(N)N)nc1Cl,inactive
4,CC(C)Cc1ccc([C@H](C)C(=O)O)cc1,inactive
5,O=C1NC(O)=NC1(c1ccccc1)c1ccccc1,inactive
6,CN1CCc2cc(NC(=O)Nc3cccnc3)ccc21,inactive
7,NC[C@@H]1O[C@H](C23CC4CC(CC(C4)C2)C3)Cc2c1ccc(O)c2O,inactive
8,NC(=O)C(=O)O,inactive
9,O=c1[nH]c2cc(C(F)(F)F)ccc2n1-c1cc(C(F)(F)F)ccc1O,inactive
10,COc1cc(OC)c(/C=C2/C(=O)Nc3ccccc32)c(OC)c1,inactive
11,NCCCCCCCCCCN,inactive
12,O=c1[nH]c2cc(Cl)c(Cl)cc2[nH]c1=O,inactive
13,CC(C)NC[C@H](O)COc1cccc2[nH]ccc12,inactive
14,COc1ccc(/C=C/C(=O)Nc2ccccc2C(=O)O)cc1OC,inactive
15,NCCCS(=O)(=O)O,inactive
16,O=S(=O)(c1cccc2c(I)cccc12)N1CCCNCC1,inactive

# Target: Cytochrome P450 3A4 (Homo sapiens) (UniProt P08684)
# Sequence (P08684 whole entry, looked up): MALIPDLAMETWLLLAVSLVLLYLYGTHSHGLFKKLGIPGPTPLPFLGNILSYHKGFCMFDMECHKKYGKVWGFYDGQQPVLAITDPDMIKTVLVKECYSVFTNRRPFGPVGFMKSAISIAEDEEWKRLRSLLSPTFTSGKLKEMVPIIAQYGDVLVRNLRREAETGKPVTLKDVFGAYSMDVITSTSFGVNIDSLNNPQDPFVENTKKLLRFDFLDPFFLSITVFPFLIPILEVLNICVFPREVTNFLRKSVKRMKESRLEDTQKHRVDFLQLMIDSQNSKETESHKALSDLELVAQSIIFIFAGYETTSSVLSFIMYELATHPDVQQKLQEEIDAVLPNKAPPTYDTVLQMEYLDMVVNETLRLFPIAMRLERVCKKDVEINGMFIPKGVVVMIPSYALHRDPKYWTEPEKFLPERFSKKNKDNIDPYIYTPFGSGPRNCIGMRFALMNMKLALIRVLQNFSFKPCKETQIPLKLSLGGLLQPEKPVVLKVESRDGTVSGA
# Test: qHTS Assay for Activators of Cytochrome P450 3A4 (AID 885); also: nearly all actives have a fitted effect of over 65% in size
# Conditions: recombinant CYP3A4, Luciferin-PPXE luminescence, 60 min; series mostly up to 57.1 µM
# How it was run: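 20nM CYP3A4 + 25uM Luciferin-PPXE (=KM), 200mM KPO4; cpd 10 min RT; NADPH regen, 60 min RT; stop w/ detection buffer, 20 min; luminescence. Normalized to 57 uM ketoconazole.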
row,Compound,Potency
1,NCCNC(=O)c1ncsc1-c1cccc(F)c1,inactive
2,COC1=C(OC)C(=O)c2ccccc2C1=O,inactive
3,CCCCCCCC/C=C\CCCCCCCC(=O)NCCO,inactive
4,C[N+](C)(CCCCCC[N+](C)(C)CCCN1C(=O)c2cccc3cccc(c23)C1=O)CCCN1C(=O)c2cccc3cccc(c23)C1=O,inactive
5,CCN1/C(=C/C(C)=O)Sc2ccc(OC)cc21,inactive
6,Ic1ccc(N2CCN(Cc3c[nH]c4ncccc34)CC2)cc1,inactive
7,CN(C)c1nc(N)c(C(=O)N=C(N)N)nc1Cl,inactive
8,CN1CCc2cc(NC(=O)Nc3cccnc3)ccc21,inactive
9,NC[C@@H]1O[C@H](C23CC4CC(CC(C4)C2)C3)Cc2c1ccc(O)c2O,inactive
10,COc1ccc(/C=C/C(=O)Nc2ccccc2C(=O)O)cc1OC,inactive

# Test system: not listed separately
# Test: qHTS Assay for Identification of Small Molecule Antagonists for NFkB Signaling Pathway (AID 895; active = well fitted inhibition curve with a large enough effect in the signal ratio, with a control signal flat, not every such curve was filed as active; the % refers to the signal ratio)
# Conditions: NFkB beta-lactamase reporter cells, FRET ratio 460/530, stimulated with 10 pM TNF alpha; series mostly up to 38.3 µM
# How it was run: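 NFkB-bla ME-180 cervical carcinoma cells with beta-lactamase reporter under NFkB response element; compounds added, then TNF alpha at 10 pM final (EC50), 5 h at 37 C. LiveBLAzer substrate 2 h, room temperature; emission 460/530 nm at 405 nm excitation.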
row,Compound,Potency
1,CC(=O)SCC[N+](C)(C)C,inactive
2,Cn1c(=O)c2[nH]c(-c3ccccc3)nc2n(C)c1=O,inactive
3,C[N+]1(C)CCC(OC(=O)C(c2ccccc2)c2ccccc2)CC1,inactive
4,COc1cc(OC)c(/C=C2/C(=O)Nc3ccccc32)c(OC)c1,inactive
5,O=c1[nH]c2cc(Cl)c(Cl)cc2[nH]c1=O,inactive

# Test system: not listed separately
# Test: Confirmation and Secondary Assay for Modulators of Hemoglobin Beta Chain Splicing at IVS2 654 locus (AID 910);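 also: per-well total GFP intensity by laser scanning cytometry after 2-day treatment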
# Conditions: HeLa EGFP-654 splicing reporter, GFP fluorescence, 48 h; series mostly up to 46.1 µM
# How it was run: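 HeLa cells stably carrying EGFP interrupted by mutant beta-globin IVS2-654 intron (CMV-driven) were treated with compound for 2 days at 37C; corrected splicing was scored as total peak GFP intensity per well (488 nm excitation, 500-520 nm emission).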
row,Compound,outcome
1,O=C(O)c1cc(=O)c2ccccc2[nH]1,inactive
2,O=c1[nH]c2cc(Cl)c(Cl)cc2[nH]c1=O,inactive
3,NCCCS(=O)(=O)O,inactive

# Test system: not listed separately
# Test: qHTS Assay for Identification of Small Molecule Agonists for Thrombopoietin (TPO) Signaling Pathway (AID 917); also: potency is read from the fitted curve at half-maximal effect
# Conditions: TPO signaling pathway reporter cells, agonist qHTS, stimulated with TPO at its EC50; series mostly up to 38.5 µM
# How it was run: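 Activators of TPO signaling were sought in murine Ba/F3 cells transfected with the human receptor, using a luciferase gene driven by the Glycoprotein IIb promoter; 24-hr compound exposure at 37 C alongside 26 pM TPO, in IL-3-free medium.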
row,Compound,Potency
1,CN1[C@@H]2CC[C@H]1CC(OC(c1ccccc1)c1ccccc1)C2 (stereo partly drawn),inactive
2,CC(=O)SCC[N+](C)(C)C,inactive
3,Cn1c(=O)c2[nH]c(-c3ccccc3)nc2n(C)c1=O,inactive
4,C[N+]1(C)CCC(OC(=O)C(c2ccccc2)c2ccccc2)CC1,inactive
5,N[C@@H](CC(=O)O)C(=O)O,inactive
6,CN(C)C(N)=NCCC[C@H](N)C(=O)O,inactive
7,CCCCCCCC/C=C\CCCCCCCC(=O)NCCO,inactive
8,C[N+](C)(CCCCCC[N+](C)(C)CCCN1C(=O)c2cccc3cccc(c23)C1=O)CCCN1C(=O)c2cccc3cccc(c23)C1=O,inactive
9,O=C(O)c1cc(=O)c2ccccc2[nH]1,inactive
10,NO,inactive
11,CC1(C)CCC=[N+]1[O-],inactive
12,CN1CCc2ccccc2Cc2[nH]c3ccccc3c2CC1,inactive
13,c1ccc(-c2ccccn2)nc1,inactive
14,Clc1ccc(N2CCN(Cc3c[nH]c4ncccc34)CC2)cc1,inactive
15,CN(C)c1nc(N)c(C(=O)N=C(N)N)nc1Cl,inactive
16,CC(C)Cc1ccc([C@H](C)C(=O)O)cc1,inactive
17,O=C1NC(O)=NC1(c1ccccc1)c1ccccc1,inactive
18,CN1CCc2cc(NC(=O)Nc3cccnc3)ccc21,1.58 µM (active)
19,NC(=O)C(=O)O,inactive
20,O=c1[nH]c2cc(C(F)(F)F)ccc2n1-c1cc(C(F)(F)F)ccc1O,inactive
21,NCCCCCCCCCCN,inactive
22,CC(C)NC[C@H](O)COc1cccc2[nH]ccc12,inactive
23,O=S(=O)(c1cccc2c(I)cccc12)N1CCCNCC1,inactive
